Screening data: PubChem BioAssay, National Center for Advancing Translational Sciences (NCATS)
KB-V1 cytotox: qHTS assay for MDR1-selective chemotherapeutics: Primary screen using the drug-selected MDR subline cells KB-V1; AID 1347076, 2019; KB-V1 MDR cells viability, CellTiter-Glo, 72 h; Potency, µM (titrated, usually from 46.1 µM), usual class: cytotoxic; 400,000 compounds, 3.4% hits; note: % is set by controls: 0 for no effect and ±100 for the full control effect; nearly all actives have a fitted effect of over 60% in size
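In this primary screen, KB-V1 cells overexpressing P-gp are incubated with library compounds (lowest to highest concentration) for 72 h at 37 degrees C before a luminescent ATP viability read.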
KB-3-1 tox: qHTS assay for MDR1-selective chemotherapeutics: Primary screen using the parental adenocarcinoma cell KB-3-1 | KB-3-1 viability, CellTiter-Glo ATP luminescence, 72 h | Potency, µM (doses to about 46.1 µM), usual class: cytotoxic | 400,000 compounds, 1.4% hits | AID 1347075, 2019; note: % is set by controls: 0 for no effect and ±100 for the full control effect; nearly all actives have a fitted effect of over 60% in size
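KB-3-1 parental drug-naive adenocarcinoma cells in DMEM/10% FBS, incubated 72 h at 37 C with pin-transferred compounds across a concentration series. Viability by CellTiter-Glo luminescence; concentration-response curves fitted after normalization.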
MCF10A rerep: A quantitative high throughput screen for small molecules that induce DNA re-replication in MCF 10a normal breast cells; 350,000 compounds, 2.9% hits; Potency, µM (top dose mostly 46.1 µM), without a hit: top-dose activity, positive = re-replication, usual class: activators; MCF 10A DNA re-replication, Hoechst nuclear intensity, 48 h; note: % of control where 0% means no effect; nearly all actives have a fitted effect of over 50% in size
RORgamma inh: qHTS for inhibitors of ROR gamma transcriptional activity | Nuclear receptor ROR-gamma (Mus musculus), P51450 | Drosophila S2 Gal4-RORgamma UAS-luciferase reporter, 20 h | Potency, µM (titrated, usually from 53.6 µM), for inactives: at the top dose activity change, negative = inhibition, most hits filed as inhibitors | 310,000 compounds, 5.4% hits; note: % is set by controls: 0 for no effect and ±100 for the full control effect; nearly all actives have a fitted effect of over 60% in size
Target sequence (P51450 whole entry, looked up, the tested form may be a part): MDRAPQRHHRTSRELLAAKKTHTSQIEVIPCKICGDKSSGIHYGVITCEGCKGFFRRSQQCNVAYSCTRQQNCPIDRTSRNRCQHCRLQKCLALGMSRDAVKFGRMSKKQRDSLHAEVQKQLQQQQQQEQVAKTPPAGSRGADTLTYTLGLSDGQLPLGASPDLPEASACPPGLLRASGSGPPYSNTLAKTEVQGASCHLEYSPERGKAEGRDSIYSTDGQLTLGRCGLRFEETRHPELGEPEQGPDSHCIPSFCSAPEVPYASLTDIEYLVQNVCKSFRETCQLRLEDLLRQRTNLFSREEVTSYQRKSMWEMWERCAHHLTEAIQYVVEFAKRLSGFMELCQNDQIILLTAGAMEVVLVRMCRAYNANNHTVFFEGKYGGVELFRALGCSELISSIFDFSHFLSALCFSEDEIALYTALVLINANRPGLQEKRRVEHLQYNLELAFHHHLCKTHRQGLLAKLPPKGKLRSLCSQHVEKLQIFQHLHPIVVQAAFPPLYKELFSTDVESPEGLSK
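Drosophila S2 cells stably expressing Gal4-DBD/mouse RORγ fusion under metallothionein promoter plus UAS-luciferase; compound 1 h, then 700 uM CuSO4 induction for 20 h at ambient temperature; inhibition read as reduced luminescence.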
SW480 rereplic: A quantitative high throughput screen for small molecules that induce DNA re-replication in SW480 colon adenocarcinoma cells; SW480 DNA re-replication, Hoechst DNA content imaging, 48 h; Potency, µM (doses to about 46.1 µM), without a hit: at the top dose re-replication activation, hits mostly activators; 340,000 compounds, 1.8% hits; AID 624297, 2012; note: % of control where 0% means no effect; nearly all actives have a fitted effect of over 55% in size
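Readout is total intensity of Hoechst-stained nuclei, excited at 405 nm and collected at 500-530 nm. Compound treatment lasted 48 hr at 37 C in 5% CO2 before staining.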
Gal4-VP16 FLuc: VP16 counterscreen qHTS for inhibitors of ROR gamma transcriptional activity. Drosophila S2 Gal4-VP16 UAS-luciferase, luminescence, 20 h. Potency, µM (titrated, usually from 53.6 µM), for the others: at the highest dose activity, negative = inhibition, hits mostly inhibitors. 310,000 compounds, 3.5% hits. AID 2546, 2010;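 note: Gal4-VP16 expression switched on by copper sulfate through the metallothionein promoter; % is set by controls: 0 for no effect and ±100 for the full control effect; nearly all actives have a fitted effect of over 50% in size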
An asterisk follows results filed as active; i = inactive; ? = inconclusive; nt = no result given; [ ] = dose if it differs, or a comment. An excerpt weighted towards active compounds, which were near 10% of everything screened. Calls come from the whole dose curve; as a rule, active = well fitted curve in the direction sought with a large enough effect; inconclusive = small, poorly fitted or top-dose-only effect, or another doubt; inactive = no such curve, though single readings can be large; an effect the other way counts as inactive or inconclusive. Potency is the fitted concentration of half-maximal effect.

SMILES	KB-V1 cytotox	KB-3-1 tox	MCF10A rerep	RORgamma inh	SW480 rereplic	Gal4-VP16 FLuc
C/C(=N\NC(N)=S)c1ccccc1	?	?	9%	14%	1%	15%
Cc1cc(C)nc(NC(=NCCc2c[nH]c3ccccc23)NC(=O)Nc2ccc(Cl)c(Cl)c2)n1	i	?	?	3%	2%	-11%
N/C(=N\OC(=O)c1ccc(Br)o1)c1ccccn1	i	i	0%	11µM*	1%	-2%
COc1ccc(-c2cc3nc(C)c(CCC(=O)Nc4ccc(F)cc4F)c(C)n3n2)c(OC)c1	i	i	nt	nt	nt	nt
COc1ccc(C(=O)NNC(=O)C2CCCO2)cc1 (centres undefined)	i	i	8%	-4%	0%	2%
COc1ccc(N2C[C@H](CSC)[C@@H](CC(=O)Nc3ccc(Br)cc3)C2=O)cc1	8.2µM*	i	nt	nt	nt	nt
Cc1ccc(NC(=O)c2ccc(OC(=O)COc3ccc(Cl)cc3C)cc2)cc1	i	i	2%	-5%	-2%	-5%
Cc1ccccc1C(=O)Nc1ccccc1-c1nnn(CC(=O)Nc2ccc3c(c2)OCCO3)n1	3.7µM*	?	23µM*	-1%	14%	-9%
Cc1cccc(NC(=O)COc2cccc3c2CCN(Cc2ccccc2)C3=O)c1C	9.2µM*	i	-4%	?	0%	-1%
COc1ccc(N(CC(=O)Nc2ccccc2OC)S(=O)(=O)c2ccc(NC(C)=O)cc2)cc1	?	21µM*	13µM*	40%	18µM*	0%
Cc1cc(N)n2ncc(-c3ccccc3)c2n1	i	i	18%	10%	1%	1%
C#CCCCO/N=C1/C[C@@H](O)[C@@H](O)[C@@H]2[C@@H]3C(=O)N(CC)C(=O)[C@H]3CC[C@@H]12	nt	nt	nt	4%[10 µM]	nt	-4%[10 µM]
O=C(Nc1ccc2ccccc2c1)Nc1nnc(-c2cccnc2)s1	i	?	nt	nt	nt	nt
COc1cc(OC)cc(C(=O)N[C@H](C(=O)OCC(=O)Nc2ccc(C)cc2C)C(C)C)c1	i	?	14%	33%	6%	-14%
CCOC(=O)c1c(NC(NC(=O)C(C)C)C(Cl)(Cl)Cl)sc2c1CCC2 (centres undefined)	23µM*	?	23µM*	?	?	5%
COc1ccc(-c2ccc(/C=C3\C(=O)N(c4ccccc4)N=C3c3ccccc3)o2)c([N+](=O)[O-])c1	i	i	-1%	-17%	-1%	-8%
O=C(Cn1ncc(Cl)c(Cl)c1=O)N1CCN(S(=O)(=O)c2ccc3ccccc3c2)CC1	i	16µM*	?	13µM*	?	?
O=C(CCC(=O)OCC(=O)c1cccc([N+](=O)[O-])c1)NC1CCCCC1	i	i	3%	9%	2.6µM*	5%
COc1ccc(NC(=O)CC2C(=O)N(C)C(=S)N2Cc2cccs2)cc1 (centres undefined)	i	i	-1%	?	-5%	18%
COC(=O)C1=C[C@@H](C(=O)OC)C2C3=C(C(=O)[C@]2(C)NC(=O)c2ccccc2)[C@H](C)n2c(=O)n(C)c(=O)n2[C@@H]3C1 (some centres undefined)	nt	nt	nt	5%	nt	-3%
COc1ccc(C2/C=C\CN(C(=O)c3ccc(C)cc3)[C@H](Cc3ccccc3)C(=O)N2Cc2ccc(F)cc2)cc1 (some centres undefined)	?	12µM*	?	?	1%	4%
C=CCn1c(SCC(=O)NCc2ccco2)nc2ccccc2c1=O	i	i	1%	-20%	-102%	2%
CCN(CC)C(=O)Cn1c(=O)n(CC2CCC(C(=O)NC)CC2)c(=O)c2sccc21 (centres undefined)	i	i	nt	nt	nt	nt
CCSC1=C(C#N)C(c2cccs2)C(C(=O)OC)=C(C)N1 (centres undefined)	21µM*	i	12%	-9%	11%	10%
CCc1nc2ccc(C(=O)NC3CCN(Cc4ccccc4)CC3)cn2c1N(C)Cc1cccs1	i	i	nt	nt	nt	nt
SMILES	KB-V1 cytotox	KB-3-1 tox	MCF10A rerep	RORgamma inh	SW480 rereplic	Gal4-VP16 FLuc
COc1ccccc1NC(=O)/C(=C/c1cccc([N+](=O)[O-])c1)c1ccccc1	5.8µM*	i	?	?	12%	-5%
N=c1c2c(n(Cc3ccc(Br)cc3)c3c1CCC3)CCCC2	i	0.65µM*	?	?	-2%	?
COc1ccc(C(=O)OCC2CC(c3ccccc3)=NO2)cc1OC (centres undefined)	i	i	3%	1%	-3%	4%
COc1ccc(-c2noc(CCC(=O)O)n2)cc1	i	i	-27%	?	-5%	?
NC(=O)c1ccc(NC(=O)COC(=O)c2c3c(nc4ccccc24)/C(=C\c2cccs2)CCC3)cc1	i	i	23µM*	4.5µM*	21µM*	5µM*
CCCCC(NC(C)=O)c1nc2ccccc2n1CCC (centres undefined)	21µM*	i	1%	10%	-1%	14%
CCn1c(=O)cc(SCC(=O)NCc2ccc(F)cc2Cl)c2ccccc21	i	i	nt	nt	nt	nt
COC(=O)c1cccc(S(=O)(=O)N2CCC(C)CC2)c1	21µM*	i	4%	2%	-3%	1%
Cc1ccc2cc(F)c(F)c(F)c2n1	i	i	nt	nt	nt	nt
CCCn1c2ccccc2c2nnc(SCCN3CCOCC3)nc21	i	i	-2%	nt	-1%	nt
COC(=O)c1ccc(NC(=S)N(Cc2cccnc2)Cc2ccco2)cc1	i	i	3%	14%	-13%	10%[10 µM]
CCn1nc(NC(=O)COC)c2cc3cc(C)ccc3nc21	i	i	2%	18%	23µM*	6%
COc1ccc(C(=O)NC(=S)Nc2ccccc2F)cc1	i	i	2%	4.5µM*	-5%	11µM*
CCc1ccc2occ(CC(=O)Nc3nnc(C)s3)c2c1	i	i	nt	nt	nt	nt
COc1ccc(C(=O)NC(=S)N2CCN(c3ccccc3O)CC2)cc1	21µM*	i	-5%	nt	3%	nt
O=C(O)c1cccc(NC2=C(Cl)C(=O)c3ccccc3C2=O)c1	?	?	?	11µM*	?	?
Cc1cccc(C(=O)n2nc(-c3ccco3)nc2NCc2ccccc2)c1	i	i	nt	nt	nt	nt
Cc1cn([C@H]2C[C@H](O)[C@@H](/C=C/C(=O)NCc3ccc4c(c3)OCO4)O2)c(=O)[nH]c1=O	i	i	nt	nt	nt	nt
CC(c1n[nH]c(=S)n1-c1ccccc1)N1CCCCC1 (centres undefined)	i	i	8%	10µM*	-15%	-10%
